The supplement of paper PMC3545927
This is one part of the list. How many sequences the whole screen found active is unknown.

Molecular target: furin, P09958
Test: furin cleavage Z-score vs untreated control; higher = more cleavage, active = 3.5 or more, inactive = 1 or less, 8 variable residues between constant flanks
How it was run: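 Magnetic beads held 8-mer peptides by the N-terminus, each fused to a cDNA oligonucleotide, and purified furin was added for 7.5, 15 or 30 min. Released DNA was sequenced after PCR adapter tagging. The cleavage Z-score is the log count relative to furin-free reactions, lowess-adjusted and divided by median absolute deviation.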
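Further: purified furin at 1:10 enzyme:substrate in 50 mM HEPES pH 7.5.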

Chain of furin, P09958 (P09958 whole entry): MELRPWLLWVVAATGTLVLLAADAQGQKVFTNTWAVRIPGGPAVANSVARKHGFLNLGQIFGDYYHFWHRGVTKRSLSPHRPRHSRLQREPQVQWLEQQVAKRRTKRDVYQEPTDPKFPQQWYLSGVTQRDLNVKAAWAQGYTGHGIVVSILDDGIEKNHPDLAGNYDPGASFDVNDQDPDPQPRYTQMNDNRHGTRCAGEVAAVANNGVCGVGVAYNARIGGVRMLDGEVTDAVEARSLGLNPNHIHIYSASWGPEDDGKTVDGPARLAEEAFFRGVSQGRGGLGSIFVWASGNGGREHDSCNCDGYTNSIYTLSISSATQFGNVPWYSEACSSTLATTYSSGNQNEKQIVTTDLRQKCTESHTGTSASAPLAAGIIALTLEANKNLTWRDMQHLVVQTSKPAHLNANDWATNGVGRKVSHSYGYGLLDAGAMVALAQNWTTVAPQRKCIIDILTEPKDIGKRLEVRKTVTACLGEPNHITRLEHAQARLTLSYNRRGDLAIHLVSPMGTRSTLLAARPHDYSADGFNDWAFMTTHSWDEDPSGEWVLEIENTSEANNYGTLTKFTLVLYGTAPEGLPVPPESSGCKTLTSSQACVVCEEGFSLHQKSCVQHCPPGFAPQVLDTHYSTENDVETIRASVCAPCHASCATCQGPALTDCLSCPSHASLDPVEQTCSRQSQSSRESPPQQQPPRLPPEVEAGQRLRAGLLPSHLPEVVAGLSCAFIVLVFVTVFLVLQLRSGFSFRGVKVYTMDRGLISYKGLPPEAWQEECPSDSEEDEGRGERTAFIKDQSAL

Row | Sequence | furin cleavage Z-score (7.5 min) | furin cleavage Z-score (15 min) | furin cleavage Z-score (30 min)
1 | CASLMAFTAAAGNASASA [HC1055] | -0.632 (inactive) | -0.242 (inactive) | -1.13 (inactive)
2 | CAAAASKVKAAGNASASA [HC1407] | 0.991 (inactive) | -0.764 (inactive) | -0.995 (inactive)
3 | CARARRALRRAGNASASA [FS-2130] | 3.99 (active) | 4.89 (active) | 7.04 (active)
4 | CARARRVLEAAGNASASA [FS-1685] | -0.496 (inactive) | -0.739 (inactive) | -0.66 (inactive)
5 | CARARRQDVKAGNASASA [FS-2649] | 0.761 (inactive) | 0.529 (inactive) | 2.07
6 | CARARRVTDAAGNASASA [FS-2890] | -1.51 (inactive) | -0.986 (inactive) | -0.304 (inactive)
7 | CARARRAVQKAGNASASA [FS-3149] | 1.2 | 0.71 (inactive) | 1.68
8 | CAVCAAILRRAGNASASA [HC1109] | -1.76 (inactive) | -0.361 (inactive) | 0.614 (inactive)
9 | CARARRAIAAAGNASASA [FS-3148] | 5.95 (active) | 5.73 (active) | 4.12 (active)
10 | CARARRAVDKAGNASASA [FS-2252] | 6.76 (active) | 6.96 (active) | 6.15 (active)
11 | CARCRRALRRAGNASASA [FS-1687] | 3.87 (active) | 3.85 (active) | 7.16 (active)
12 | CARCIRAFCRAGNASASA [FS-2897] | -0.211 (inactive) | 0.945 (inactive) | 0.335 (inactive)
13 | CAAGVGIYLLAGNASASA [HC1661] | -0.0484 (inactive) | -0.628 (inactive) | 0.389 (inactive)
14 | CARLHGLSAFAGNASASA [HC1603] | -0.521 (inactive) | -1.08 (inactive) | 0.0737 (inactive)
15 | CAFTPCSGSWAGNASASA [HC1827] | -0.899 (inactive) | -0.656 (inactive) | -0.511 (inactive)
16 | CACEMEECSQAGNASASA [HC1800] | -0.225 (inactive) | 0.44 (inactive) | -0.298 (inactive)
17 | CARLRKGCGAAGNASASA [FS-2157] | -0.162 (inactive) | 0.798 (inactive) | -0.0332 (inactive)
18 | CAGKVLIDILAGNASASA [HC1083] | -0.625 (inactive) | -0.337 (inactive) | -0.826 (inactive)
19 | CAAPRRLRRAAGNASASA [FS-7] | 6.44 (active) | 6.75 (active) | 5.94 (active)
20 | CALEGRRKRAAGNASASA [FS-938] | 9.45 (active) | 10.2 (active) | 8.2 (active)
21 | CAQKGRVRRAAGNASASA [FS-78] | 11.9 (active) | 10.5 (active) | 7.65 (active)
22 | CAGKVRLRRAAGNASASA [FS-655] | 8.27 (active) | 7.38 (active) | 7.81 (active)

Row | Sequence | furin cleavage Z-score (7.5 min) | furin cleavage Z-score (15 min) | furin cleavage Z-score (30 min)
23 | CARGVAKAVDAGNASASA [HC754] | -0.917 (inactive) | 0.591 (inactive) | 0.29 (inactive)
24 | CALWILQASLAGNASASA [HC610] | -0.000456 (inactive) | 2.88 | 1.52
25 | CADCNTCVTQAGNASASA [HC887] | 0.505 (inactive) | -0.795 (inactive) | -0.033 (inactive)
26 | CAEVPCHCPSAGNASASA [HC2380] | -0.21 (inactive) | 0.0658 (inactive) | -0.42 (inactive)
27 | CASTPCSAHRAGNASASA [HC2573] | 0.385 (inactive) | 0.166 (inactive) | 1.63
28 | CAGMGRVRRAAGNASASA [FS-27] | 11.2 (active) | 10.9 (active) | 10 (active)
29 | CALEGRVRRAAGNASASA [FS-268] | 10.4 (active) | 10.8 (active) | 9.36 (active)
30 | CAYLNRYKRAAGNASASA [FS-635] | 8.98 (active) | 9.12 (active) | 5.24 (active)
31 | CAWLKRRKRAAGNASASA [FS-1181] | 11.7 (active) | 10.8 (active) | 7.39 (active)
32 | CAVLKEVKAAAGNASASA [HC1404] | -0.975 (inactive) | 0.455 (inactive) | -0.678 (inactive)
33 | CATIASPKGPAGNASASA [HC705] | -0.242 (inactive) | -0.653 (inactive) | -1.2 (inactive)
34 | CACGKYLFNWAGNASASA [HC1631] | -0.792 (inactive) | -0.758 (inactive) | -0.511 (inactive)
35 | CAPVENLETTAGNASASA [HC759] | 0.416 (inactive) | 0.844 (inactive) | 0.545 (inactive)
36 | CAYDVVCCSMAGNASASA [HC2109] | 0.403 (inactive) | -1.03 (inactive) | -0.733 (inactive)
37 | CAPEGRRKRTAGNASASA [FS-1042] | 7.2 (active) | 9.98 (active) | 7.54 (active)
38 | CAPEGRTWAQAGNASASA [HC196] | 0.395 (inactive) | -0.56 (inactive) | -1.92 (inactive)
39 | CAVDAETHVTAGNASASA [HC351] | -2.06 (inactive) | -2.12 (inactive) | -1.23 (inactive)
40 | CARRVRSYGQAGNASASA [FS-2084] | 2.55 | 4.27 (active) | 5.55 (active)
41 | CALSKRSLRDAGNASASA [FS-1373] | 4 (active) | 8.19 (active) | 6.86 (active)
42 | CARRKREVQMAGNASASA [FS-2779] | 6.69 (active) | 7.05 (active) | 7 (active)
43 | CARRKREKTQAGNASASA [FS-3165] | 5.81 (active) | 8.48 (active) | 5.8 (active)
44 | CARRKRLPEMAGNASASA [FS-1778] | 0.399 (inactive) | 0.463 (inactive) | -1.64 (inactive)
